Reference: PubChem BioAssay AID1861 (The Scripps Research Institute Molecular Screening Center, 2009)
Hit rate of the full screen: of about 290,000 compounds, about 3,100 (1.1%) were called active. Rule as the data show it: active = inhibition above about 16% (passing the limit was not always enough); inactive = the rest. What follows is part of a selection rich in actives, with near analogues and random picks from the rest.

These molecules were tested against Neuropeptides B/W receptor type 1 (Homo sapiens) (UniProt P48145) (assay: blockers of human neuropeptide B/W receptor 1 – cell-based, fluorescence, single concentration, primary screen (AID 1861;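 also: cells stimulated with the agonist NPW; 0% = agonist with vehicle and 100% = vehicle without agonist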)). Conditions: GPR7-expressing cells, fluorescence antagonist assay; at 4.4 µM; hits give high values.
Sequence of Neuropeptides B/W receptor type 1 (Homo sapiens) (P48145 whole entry, looked up): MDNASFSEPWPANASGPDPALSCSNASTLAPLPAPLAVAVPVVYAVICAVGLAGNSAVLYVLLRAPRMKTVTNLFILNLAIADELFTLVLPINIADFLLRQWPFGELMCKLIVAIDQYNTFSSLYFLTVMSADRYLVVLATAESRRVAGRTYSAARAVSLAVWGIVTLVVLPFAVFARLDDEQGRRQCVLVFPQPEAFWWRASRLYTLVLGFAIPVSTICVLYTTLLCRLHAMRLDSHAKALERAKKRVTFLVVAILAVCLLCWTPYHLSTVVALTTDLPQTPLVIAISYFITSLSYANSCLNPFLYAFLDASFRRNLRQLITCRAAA

inhibition, inactive:
CNS(=O)(=O)c1cccc(C(=O)NCC2CCCCC2)c1 5.35%, COc1ccc(Nc2cc(Cl)ccc2C(=O)O)cn1 -11.5%, O=C(COc1ccc(Cl)cc1)NC(=S)Nc1ccccc1N1CCOCC1 -6.56%, Cn1cc(CNC(=O)c2ccc(OC3CCN(Cc4ccccn4)CC3)cc2)cn1 -5.98%, O=C(c1ccccc1)N1CCN(C(=O)c2cc3nc(-c4ccccc4)cc(C(F)(F)F)n3n2)CC1 -7.13%, O=[N+]([O-])c1ccccc1S(=O)(=O)Nc1cccc2cccnc12 -12.1%, COc1ccc(NS(=O)(=O)c2ccc(O)c(C(=O)OCC(=O)NC3CCCCC3)c2)cc1 -13.8%, COc1ccc(NC(=O)CCCC2CCCCC2)c(OC)c1 14.9%, O=C(CN1CCc2cc3c(cc2C1)OCCCO3)Nc1ccccc1 -5.17%, CCc1cccc(C)c1NS(=O)(=O)c1c(C)nc2sccn2c1=O -6.98%, CCn1cc(C(=O)NCCC(=O)NCCO)c(=O)c2cc3c(cc21)OCO3 -13.5%, COc1ccc(Cn2c(C)c(C)c(C#N)c2NC(=O)Nc2ccc(F)cc2)cc1 -4.33%, COc1ccccc1C1C2=C(COC2=O)Nc2cc3c(cc21)OCO3 (centres undefined) 3.72%, CCOc1ccc(C(=O)NC(=S)Nc2ccc(NC(=O)C(C)C)cc2)cc1[N+](=O)[O-] -1.37%, O=C1c2ccccc2C(=O)N1CCC(c1ccccc1)c1ccco1 (centres undefined) -19.2%, COc1ccc2[nH]c(=O)c(C3c4cc(OC)c(OC)cc4CCN3C(=O)c3ccco3)cc2c1 (centres undefined) -13.4%, Cc1ccc(F)c(NC(=O)CCOc2ccccc2C)c1 -9.71%, CCc1ccc(N2CC(C(=O)N3CCCCCC3)CC2=O)cc1 (centres undefined) -4.17%, COc1ccc(F)cc1S(=O)(=O)N1CCCCC1 -5.33%, CCc1ccccc1N(CC(=O)NCCSCc1ccco1)S(C)(=O)=O -3.47%, Cc1ccc(C(=O)OCC(=O)NCc2ccc3c(c2)OCO3)s1 -1.76%, CCC(=O)Nc1ccc(S(=O)(=O)Nc2c(NC)c3ccccc3oc2=O)cc1 -6.83%, COc1ccc2c(CC(=O)OCC(=O)NC(N)=O)coc2c1 -8.77%, NC(=O)COc1ccccc1C(=O)NC12CC3CC(CC(C3)C1)C2 -4.36%, Oc1ccccc1-c1cc(-c2ccc(Cl)cc2)n[nH]1 -4.03%, CC1C(=O)Nc2ccccc2N1C(=O)c1c(F)cccc1F (centres undefined) -14.5%, O=C(NCc1ccccc1Cl)C1CCN(S(=O)(=O)c2cccc3nonc23)CC1 -5.03%, O=[N+]([O-])c1ccc(NC(=S)N2CCN(c3ccccn3)CC2)cc1 -5.44%, COCCNC(=O)C(c1ccc(C)o1)N(Cc1ccccc1)C(=O)Cn1nnc2ccccc21 (centres undefined) -3%, CC(C)[C@H](NC(=O)N1CCn2c1nc1ccccc12)C(=O)NC1CC1 -2.43%, COc1ccccc1C(=O)COC(=O)CNS(=O)(=O)c1ccc(NC(C)=O)cc1 11.2%, CC(C)CN(C(=O)c1cccc(S(=O)(=O)N2CCCCC2)c1)C1CCS(=O)(=O)C1 (centres undefined) 3.39%, Cc1ccc(NS(=O)(=O)c2ccc(-c3ccc(=O)[nH]n3)o2)c(C)c1 -0.17%, CCOCCCNC(=O)c1ccc(CS(=O)(=O)c2cccc(C(F)(F)F)c2)o1 6.51%, CCc1ccc(OCC(O)CN2CCN(CCO)CC2)cc1 (centres undefined) -19.8%, COc1ccc(OCc2nnc3n2N=C(c2ccccc2)C(CC(=O)O)S3)cc1 (centres undefined) -5.82%, COc1cccc(/C=C2/SC(=S)N(CC(=O)NC3C=CS(=O)(=O)C3)C2=O)c1 (centres undefined) -2.21%, COc1ccc(CCNC(=O)c2ccccc2OCc2ccccc2)cc1 1.73%, OCCN(Cc1ccccc1)Cc1ccc(Cl)cc1 -3.11%, O=C(CCc1ccccc1)Nc1ccc(NC(=O)C2CCCCC2)nc1 14%, O=C(Nc1cccc(Cl)c1)c1cc([N+](=O)[O-])ccc1N1CCN(CCO)CC1 6.31%, Cc1ccc(C)c(SCc2nc3sc(C(=O)O)c(C)c3c(=O)[nH]2)c1 -16.9%, CC1CN(C(=O)CCC(=O)NCc2cccnc2)c2ccccc2O1 (centres undefined) 6.78%, COc1ccc(C(=O)NC2CCN(C(=O)Nc3ccc(F)cc3)CC2)cc1 -10.4%, COc1ccc(CC(NC(C)=O)C(=O)NC2CCN(C(=O)c3ccc(OC)c(OC)c3)CC2)cc1OC (centres undefined) 1.05%, COc1cccc2[nH]c(C(=O)NCCc3ccccc3)cc12 -9.64%, CC(=O)Nc1ccc(S(=O)(=O)NCC2CCC(C(=O)NCCc3ccccc3)CC2)cc1 (centres undefined) -13.4%, CCn1c(C)cc(=O)cc1-c1ccc(Cl)cc1 12.6%, CC(CCc1ccccc1)NC(=O)COC(=O)c1ccc(F)cc1 (centres undefined) -18.2%, COc1ccc(C(=O)Nc2ccc(NC(=O)C(C)C)nc2)cc1 19.8%, COc1ccc(NC(=O)C2C3CCC(O3)C2C(=O)O)cc1OC (centres undefined) -10.2%, Cc1cccc(C(=O)NCCCN(C)CCCNC(=O)c2cccc(C)c2)c1 -10.2%, COc1cccc(C(=O)NNC(=O)c2cccc(F)c2)c1 -2.7%, N#Cc1c(Cl)nc(-c2cccnc2)nc1-c1ccccc1 4.22%, OC(COc1ccc(Br)cc1)CN1CCCC1 (centres undefined) -9.13%, O=C(NCCN1CCOCC1)c1ccc(/C=C2\Sc3ccccc3N(Cc3ccc(F)cc3)C2=O)cc1 4.73%, CCc1ccccc1NC(=O)c1ccc2snnc2c1 4.67%, Cc1ccc(NC(=O)CSc2nc(CSc3ccc(C)cc3)cc(=O)[nH]2)cc1 -13.7%, O=C(NCCCNc1ccc([N+](=O)[O-])cc1Cl)c1ccccc1F 5.46%, O=c1c([N+](=O)[O-])cc(C(F)(F)F)cn1Cc1cccc(Cl)c1 1%, C=CCSc1nnc(NC(=O)c2ccc(NC(C)=O)cc2)s1 -10.1%, Cc1ccc2c(=O)oc(N(C)C)nc2c1 9.69%, COc1ccc(C2CC(c3ccc(C)cc3)Nc3ncnn32)cc1 (centres undefined) 3.36%, Cc1ccc(NC(=O)C2CC(c3ccc(F)cc3)=NO2)cc1 (centres undefined) -5.41%, N#CCOc1ccc(C2=NO[C@@H]3[C@@H]4C[C@@H]([C@H]5C(=O)N(c6ccc7c(c6)OCO7)C(=O)[C@@H]45)[C@H]23)cc1 4.89%, O=C(Nc1nc(-c2ccncc2)cs1)C1COc2ccccc2O1 (centres undefined) -9.64%, C/C(=N\NC(=O)c1cccc([N+](=O)[O-])c1)c1cccnc1 -13.8%, CC(=O)Nc1cccc(Nc2nc(-c3cccs3)nc3ccccc23)c1 -8.63%, Cc1ccc2[nH]c3c(c2c1)CN(C(=O)CN1CCN(c2ccccc2)CC1)CC3 3.49%, Cc1nonc1C1CCCN1C(=O)c1cc(COc2cccc(C(F)(F)F)c2)on1 (centres undefined) -2.6%, CCOc1ccc(NC(=O)CCNC(=O)c2ccc(Br)cc2)cc1 -13.4%, Cc1cc(-c2ccc(S(=O)(=O)N3CCc4ccccc4C3)s2)on1 1.59%, COC(=O)c1ccc(CN2CCCC(C(=O)Nc3cccc(-n4cnnn4)c3)C2)cc1 (centres undefined) -3.8%, O=S1(=O)CCO[C@H]2Cc3ccccc3[C@H]2N1Cc1ccccc1 -8.66%, COCC(=O)N1CCCC(C(=O)c2ccc(C(F)(F)F)cc2)C1 (centres undefined) -16.7%

inhibition, active:
O=C(COc1ccc(S(=O)(=O)Nc2cccc(C(F)(F)F)c2)cc1)N1CCOCC1 26.6%, Cc1ccc(NC2=C(Cl)C(=O)OC2OC(=O)c2ccccc2C)cc1 (centres undefined) 36.4%, CCc1c(C)nc2c(-c3ccccc3)c(C)nn2c1Nc1ccc(NC(C)=O)cc1 27.4%, CC(C)(C)CC(C)(C)NCC(O)COCCOc1ccc(Br)cc1 (centres undefined) 36.9%, O=C(CN1CCN(C(=S)NC2CCCC2)CC1)Nc1ccc(Oc2ccccc2)cc1 22.4%, COCCN(Cc1cc2cc3c(cc2nc1Cl)OCO3)C(=O)c1cccc(C)c1 21.6%, COc1ccc(C(C(O)C(=O)c2c[nH]c3ccccc23)N2CCN(c3ccccc3)CC2)cc1 (centres undefined) 25.7%, CCN(CC)CCOCCOc1ccc(Cl)c2ccccc12 27.1%, COc1ccccc1N(C(=O)Cn1nnc2ccccc21)C(C(=O)NCc1ccco1)c1ccc(C)o1 (centres undefined) 27%, CN(C)CCCN(C(=O)c1ccc(S(=O)(=O)N2CCCCCC2)cc1)c1nc2ccc(Br)cc2s1 28.6%, O=C(COc1ccccc1)NCc1ccc2c(c1)OCO2 26%, COc1ccc(-n2c(C)cc(C(=O)COC(=O)c3cc(OC)c(OC)cc3NC(=O)c3cccs3)c2C)cc1 27.1%, O=C(Nc1ccc2ccccc2c1)Nc1ccc2snnc2c1 31.3%, CN(c1cccc(NC(=O)Nc2ccc(Cl)cc2)c1)S(C)(=O)=O 35.6%, COc1cccc(CNCCc2c[nH]c3ccccc23)c1OCc1ccccc1F 39.6%, Cc1ccc(NC(=O)CN2C(=O)NC(C)(c3ccc(Cl)cc3)C2=O)c(Br)c1 (centres undefined) 22.3%, Cn1c(=O)[nH]c(=O)c2c1nc(N(CCO)Cc1ccccc1)n2Cc1ccccc1Cl 27.1%, CCc1ccc(N(C(=O)c2csnn2)C(C(=O)NC2CCCCC2)c2ccncc2)cc1 (centres undefined) 22.7%, COc1ccc(C)cc1NC(=O)NCCCCc1ccccc1 28.4%
